Legend:
Type in all cases: functional
[1] = molecular target: Solute carrier family 2, facilitated glucose transporter member 1 (Homo sapiens) (UniProt P11166); assay: ST_JUDE_LEISH: Cytotoxicity at 2uM final concentration against transgenic Leishmania Mexicana promastigotes LmGLUT1 that are glucose transport deficient and complemented with the human glucose transporter GLUT1. Activity is measured by DNA content using SYBR green in vitro
[2] = molecular target: Hexose transporter 1 (Plasmodium falciparum) (UniProt O97467); assay: ST_JUDE_LEISH: Cytotoxicity at 2uM final concentration against transgenic Leishmania Mexicana promastigotes LmPfHT that are glucose transport deficient and complemented with the Plasmodium falciparum hexose transporter. Activity is measured by DNA content using SYBR green in vitro
[3] = molecular target: Glucose transporter (Leishmania mexicana) (UniProt O61059); assay: ST_JUDE_LEISH: Cytotoxicity at 2uM final concentration against transgenic Leishmania Mexicana promastigotes LmGT2 that are glucose transport deficient and complemented with the L. Mexicana glucose transporter 2. Activity is measured by DNA content using SYBR green in vitro

Sequence of Solute carrier family 2, facilitated glucose transporter member 1 (Homo sapiens) (P11166 whole entry): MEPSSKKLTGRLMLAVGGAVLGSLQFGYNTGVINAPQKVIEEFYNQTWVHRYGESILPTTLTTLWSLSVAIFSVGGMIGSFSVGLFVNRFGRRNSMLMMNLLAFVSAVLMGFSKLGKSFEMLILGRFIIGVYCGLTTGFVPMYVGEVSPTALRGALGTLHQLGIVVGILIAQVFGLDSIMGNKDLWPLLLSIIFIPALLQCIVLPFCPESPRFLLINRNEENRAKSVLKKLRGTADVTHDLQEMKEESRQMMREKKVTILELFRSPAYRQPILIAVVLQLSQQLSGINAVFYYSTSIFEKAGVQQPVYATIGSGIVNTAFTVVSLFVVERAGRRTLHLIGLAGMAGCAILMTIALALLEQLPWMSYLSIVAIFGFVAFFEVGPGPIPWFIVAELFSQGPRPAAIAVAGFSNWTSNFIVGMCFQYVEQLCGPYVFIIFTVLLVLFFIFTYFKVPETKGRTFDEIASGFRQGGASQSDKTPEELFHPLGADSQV

## CCOC(=O)c1ccc(COc2ccc(C)nc2)cc1
[1]
  inhibition: -1.54%
[2]
  inhibition: -0.85%
[3]
  inhibition: 0.17%

## Cc1cc(-c2cnc(N)c(-c3ccc(N4CCN(C)CC4)cc3)c2)cc(C)c1O
[1]
  inhibition: 3.43%
[2]
  inhibition: 0.67%
[3]
  inhibition: 2.45%

## Cc1ccc(-n2cc(CNCC3CCN(CCO)CC3)c(-c3ccc(F)cc3)n2)cc1
[1]
  inhibition: 85%
[2]
  inhibition: 2.77%
[3]
  inhibition: 28.2%

## COc1ccc(NC(=O)c2ccc(OCCCCCCCOc3ccc(C(=O)Nc4ccc(OC)c(N5CCN(C)CC5)c4)cc3)cc2)cc1N1CCN(C)CC1
[1]
  inhibition: 0.98%
[2]
  inhibition: 0.63%
[3]
  inhibition: 1.11%

## Cc1cc(N[C@@H](Cc2ccccc2)C(=O)NCc2cccs2)nc(NCCc2ccc(F)cc2)n1
[1]
  inhibition: 8.62%
[2]
  inhibition: 8.93%
[3]
  inhibition: 4.14%

## CC(O)C1CCCCN1C(=O)c1ccc(-c2cccc(-c3nc4cc(F)ccc4[nH]3)c2)cc1 (stereo unspecified)
[1]
  inhibition: 3.01%
[2]
  inhibition: 2.87%
[3]
  inhibition: 3.89%

## FC(F)(F)c1ccc2[nH]c(-c3ccc(-c4cccc(CN5CCN(CCN6CCOCC6)CC5)c4)cc3)nc2c1
[1]
  inhibition: 1.77%
[2]
  inhibition: 3.69%
[3]
  inhibition: 2.25%

## CC1(C)N=C(N)N=C(N)C1c1ccc(Cl)cc1 (stereo unspecified)
[1]
  inhibition: 4.19%
[2]
  inhibition: 5.72%
[3]
  inhibition: 3.51%

## O=C(NCCOc1ccccc1)[C@H](Cc1ccccc1)Nc1ccnc(NCC2CCCCC2)n1
[1]
  inhibition: 2.23%
[2]
  inhibition: 1.21%
[3]
  inhibition: 0.92%

## Cc1cccc(OCCCCON2C(=N)N=C(N)NC2(C)C)c1C
[1]
  inhibition: 0.1%
[2]
  inhibition: 0.14%
[3]
  inhibition: 1.69%

## O=C(/C=C/c1ccc(Cl)c(Cl)c1)NCCCCCN1CCC(NC(=O)c2cccc(Cl)c2)CC1
[1]
  inhibition: 9.72%
[2]
  inhibition: 10.2%
[3]
  inhibition: 7.71%

## CCC(ON1C(N)=NC(N)=NC1(C)C)c1ccc(Cl)cc1 (stereo unspecified)
[1]
  inhibition: 6.11%
[2]
  inhibition: 8.81%
[3]
  inhibition: 10.4%

Reference: ChEMBL document CHEMBL3433997, “St. Jude Leishmania screening dataset” (2016)
